# Laboratory results published in PubChem BioAssay AID1851 (National Center for Advancing Translational Sciences (NCATS), 2009).
# Where “and” joins values, the source holds several entries; their conditions need not be identical. Identical values can stand only once. Out of some 16,000 compounds screened, about 4,000 (25%) were called active. Another 26% or so got no clear call; they are omitted. Calls come from the whole dose curve; as a rule, active = well fitted curve in the direction sought with a large enough effect; inconclusive = small, poorly fitted or top-dose-only effect, or effect the other way; inactive = no such curve, though single readings can be large or run the other way. A selection follows. A structure can be active in one record and inactive in another.
# Target: Cytochrome P450 2C9 (Homo sapiens) (UniProt P11712)
# Assay: Cytochrome panel assay with activity outcomes
# Settings: recombinant CYP, pro-luciferin dealkylation, luminescence, p450-cyp2c9; series mostly up to 57.1 µM; activity, negative = inhibition: at the top concentration
# % is set by controls: 0 for no effect and ±100 for the full control effect.
# Sequence of Cytochrome P450 2C9 (Homo sapiens) (P11712 whole entry, looked up): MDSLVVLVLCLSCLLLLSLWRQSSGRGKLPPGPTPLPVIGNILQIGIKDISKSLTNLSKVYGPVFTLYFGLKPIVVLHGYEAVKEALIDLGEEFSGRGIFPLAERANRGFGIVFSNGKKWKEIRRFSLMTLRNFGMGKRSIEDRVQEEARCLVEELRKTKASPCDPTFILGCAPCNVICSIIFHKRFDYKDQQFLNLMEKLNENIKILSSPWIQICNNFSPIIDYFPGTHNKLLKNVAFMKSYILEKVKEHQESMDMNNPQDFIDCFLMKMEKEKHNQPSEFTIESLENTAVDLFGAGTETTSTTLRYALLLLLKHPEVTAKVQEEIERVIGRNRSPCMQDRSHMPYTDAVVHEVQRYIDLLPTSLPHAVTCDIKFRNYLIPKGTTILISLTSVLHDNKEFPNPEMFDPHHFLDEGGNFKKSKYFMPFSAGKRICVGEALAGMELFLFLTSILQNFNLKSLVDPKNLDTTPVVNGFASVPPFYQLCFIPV
SMILES,"activity, negative = inhibition",AC50
O=c1c2ccccc2c2ccccc2c(=O)n1-c1cc2c3ccccc3ccc2c2ccccc12,,0.316 µM (active)
C[C@H]1[C@H](NC(=O)/C(=N/OC(C)(C)C(=O)O)c2csc(N)n2)C(=O)N1S(=O)(=O)O (stereo in doubt),14% [at 25.6 µM] (inactive),
C[N+]1([O-])[C@@H]2CC[C@H]1CC(OC(=O)[C@@H](CO)c1ccccc1)C2 (some centres undefined),21.1% [at 25.6 µM] (inactive),
Nc1ccc(CCN2CCN(c3cccc(C(F)(F)F)c3)CC2)cc1,-7.19% (inactive),
Cc1o[nH]c(=O)c1C[C@H](N)C(=O)O,,inactive and 10 µM (active)
CN(C)CCC=C1c2ccccc2CCc2ccccc21,5.35% [at 25.6 µM] (inactive),
CC[C@@H]1[C@@H]2C[C@H]3[C@H]4N(C)c5ccccc5[C@@]45C[C@@H]([C@@H]2[C@@H]5O)N3[C@H]1O,-8.54% [at 25.6 µM] (inactive),
c1cc(CN2CCC3(CCNCC3)CC2)ccn1,4.48% (inactive),
c1ccc2c(c1)Sc1ccccc1N2C[C@H]1CN2CCC1CC2,8.95% [at 11.4 µM] (inactive),
NC[C@@H](Cc1ccccc1)P(=O)(O)O,22.3% [at 11.4 µM] (inactive),
CCOc1ccc2c(c1)C(C)=CC(C)(C)N2,,2 µM (active)
C[N+]1(C)C2CC[C@H]1CC(OC(=O)[C@@H](CO)c1ccccc1)C2 (some centres undefined),8.36% [at 11.4 µM] (inactive),
O=C(OC1CCN(CCCl)CC1)C(c1ccccc1)c1ccccc1,-0.507% (inactive),
Cn1c[n+](C)cc1C(O)c1ccccc1 (centres undefined),-14.7% (inactive),
CCCCn1c(O)c(C(CC)=Nc2ccc(OC)cc2OC)c(=O)[nH]c1=O,,14.1 µM (active)
C[N+]1([O-])[C@@H]2CC(OC(=O)[C@@H](CO)c3ccccc3)C[C@@H]1[C@H]1O[C@H]12 (some centres undefined),inactive,
CN(C)C=C1C(=O)N(C2CCCCC2)C(=O)N(C2CCCCC2)C1=O,,2.24 µM (active)
COc1ccc(C[C@@H]2NC[C@H](O)[C@@H]2OC(C)=O)cc1,2.29% [at 25.6 µM] (inactive),
O=C1CCCN1CC#CCN1CCCC1,,2 µM (active)
CC(C)CN1CCC2(CC1)CCN(C(=O)Oc1ccccc1)CC2,-0.61% (inactive),
O[C@@H](c1cc(-c2ccccc2)nc2c1ccc1ccccc12)[C@@H]1CCCCN1,-8.99% [at 11.4 µM] (inactive),
O=c1[nH]cnc2[nH]cc(CN3CCCCC3)c12,-6.24% [at 11.4 µM] (inactive),

SMILES,"activity, negative = inhibition",AC50
N[C@H](Cn1ccc(=O)[nH]c1=O)C(=O)O,-9.73% (inactive),
C=CCN1CC[C@]23c4c5ccc(O)c4O[C@@H]2/C(=N/NC(=O)c2ccccc2)CC[C@@]3(O)[C@H]1C5,-21.2% (inactive),
O=C(O)C1=CCCN(CCOC(c2ccc(C(F)(F)F)cc2)c2ccc(C(F)(F)F)cc2)C1,,2.51 µM (active)
O=C(c1cc2cc3ccc(Cl)cc3nc2o1)N1CCC2(CC1)OCCO2,-14.2% (inactive),
COc1ccc(C[C@@H](N)c2ccc(OC)cc2)cc1,-15.8% [at 11.4 µM] (inactive),
CN[C@H](Cc1ccccc1)c1cccc(OC)c1O,9.59% [at 11.4 µM] (inactive),
O=C(O)c1cc(N=Nc2ccc([As](=O)(O)O)cc2)ccc1O,11.3% [at 11.4 µM] (inactive),
N[C@@H](Cn1oc(=O)[nH]c1=O)C(=O)O,inactive,
O=C(c1csnn1)N1CCC2(CC1)CN(Cc1ccncc1)C2,,10 µM (active)
Cn1c(O)c(C(c2ccccn2)c2c(O)n(C)c(=S)[nH]c2=O)c(=O)[nH]c1=S,-3.3% (inactive),
C[C@@H]1Cc2cc3c(cc2C(c2ccc(N)cc2)=NN1)OCO3,,25.1 µM (active)
Cc1cc(Cc2cc(C)c(N)cc2N)c(N)cc1N,-2.47% [at 11.4 µM] (inactive),
CNC(C)(C)Cc1ccccc1,15.3% [at 25.6 µM] (inactive),
N#CCCN,-12.2% (inactive),
C=C(C)c1ccccc1 (tested in a mixture with another compound),-0.349% [at 11.4 µM] (inactive),
CN(C)CCCNc1c2c(nc3ccc(Cl)cc13)CCCC2,6.4% [at 11.4 µM] (inactive),
NC[C@H](O)c1cc(O)c(O)cc1F,-14.1% (inactive),
Cc1cccc(NC(=S)NC2CC3CCCC(C2)N3Cc2cccs2)c1 (centres undefined),-10.8% (inactive),
Cc1c2cc[n+](CCN3CCCCC3)cc2c(C)c2c1[nH]c1ccc(O)cc12,17.8% [at 11.4 µM] (inactive),
O=NN(Cc1ccc(Cl)cc1)[C@@H](C(=O)O)c1ccccc1,-22.5% [at 11.4 µM] (inactive),
NCCc1c[nH]c2ccc(C(N)=O)cc12,inactive,
COc1cc2c(cc1OC)[C@H](C)NCC2,-6.11% [at 25.6 µM] (inactive),
